Where “and” joins values, the source holds several entries; their conditions need not be identical. Equal values may be shown once. Out of some 5,500 compounds screened, about 2,000 (36%) were called active. Roughly 18% stayed inconclusive and do not appear here. Rule as the data show it: active = normalized growth mostly below about 0.91 (no sharp cut-off); inconclusive = no clear call, values can overlap the other calls; inactive = mostly above about 0.92. This is one part of the list.
Experiment: chemical genetic growth profiling, strain panel (AID 1159580);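 also: tested at 20 µM; growth read once vehicle control cultures reached saturation at 30 °C; 1 = growth at the plate median or of vehicle wells; lower values mean less growth of the strain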
Conditions: S. cerevisiae deletion strains, growth OD

Measured: normalized growth

C#C[C@]1(O)CCC2C3CCC4=Cc5oncc5C[C@]4(C)C3CC[C@@]21C (stereo partly specified)
0.729 (active) and 0.973 (inactive): locus YJL095W, strain BCK1, stronger effect = lower value
active: locus YBR229C, strain ROT2, stronger effect = lower value 0.898 | locus YDL074C, strain BRE1, stronger effect = lower value 0.725 | locus YDR101C, strain arx1, stronger effect = lower value 0.887 | locus YDR159W, strain sac3, stronger effect = lower value 0.839 | locus YDR318W, strain mcm21, stronger effect = lower value 0.891 | locus YDR392W, strain spt3, stronger effect = lower value 0.542 | locus YDR502C, strain sam2, stronger effect = lower value 0.887 | locus YER155C, strain BEM2 (second series), stronger effect = lower value 0.828 | locus YER155C, strain BEM2, stronger effect = lower value 0.903 | locus YGL086W, strain mad1, stronger effect = lower value 0.85 | locus YHR079C, strain IRE1 (second series), stronger effect = lower value 0.924 | locus YHR129C, strain ARP1, stronger effect = lower value 0.889 | locus YHR200W, strain rpn10, stronger effect = lower value 0.912 | locus YIL066C, strain RNR3, stronger effect = lower value 0.785 | locus YIL125W, strain kgd1, stronger effect = lower value 0.917 | locus YIR030C, strain dcg1, stronger effect = lower value 0.927 | locus YJL129C, strain trk1, stronger effect = lower value 0.83 | locus YJL166W, strain qcr8, stronger effect = lower value 0.899
inactive: locus YAL021C, strain ccr4, stronger effect = lower value 1.05 | locus YAL026C, strain drs2, stronger effect = lower value 0.977 | locus YAL030W, strain snc1, stronger effect = lower value 0.94 | locus YBL061C, strain skt5, stronger effect = lower value 0.941 | locus YBR009C, strain hhf1, stronger effect = lower value 0.918 | locus YBR021W, strain FUR4, stronger effect = lower value 1.01 | locus YBR023C, strain chs3, stronger effect = lower value 0.958 | locus YBR171W, strain sec66, stronger effect = lower value 0.937 | locus YBR231C, strain swc5, stronger effect = lower value 0.966 | locus YBR279W, strain paf1, stronger effect = lower value 0.969 | locus YCL011C, strain gbp2, stronger effect = lower value 0.97 | locus YCL016C, strain dcc1, stronger effect = lower value 0.996 | locus YCL029C, strain bik1, stronger effect = lower value 0.919 | locus YCL061C, strain MRC1, stronger effect = lower value 0.943 | locus YCL069W, strain vba3, stronger effect = lower value 0.956 | locus YCR088W, strain abp1, stronger effect = lower value 0.943 | locus YDL005C, strain med2, stronger effect = lower value 0.954 | locus YDL035C, strain GPR1, stronger effect = lower value 0.94 | locus YDL040C, strain nat1, stronger effect = lower value 0.958 | locus YDL101C, strain DUN1, stronger effect = lower value 0.906 | locus YDL185W, strain tfp1, stronger effect = lower value 0.932 | locus YDL192W, strain arf1, stronger effect = lower value 0.933 | locus YDR001C, strain nth1, stronger effect = lower value 0.961 | locus YDR069C, strain doa4, stronger effect = lower value 0.96 | locus YDR137W, strain rgp1, stronger effect = lower value 0.859 | locus YDR150W, strain NUM1, stronger effect = lower value 0.929 | locus YDR162C, strain NBP2, stronger effect = lower value 0.866 | locus YDR195W, strain ref2 0.978 | locus YDR297W, strain sur2, stronger effect = lower value 0.937 | locus YDR334W, strain swr1, stronger effect = lower value 0.965 | locus YDR335W, strain msn5, stronger effect = lower value 0.95 | locus YDR388W, stronger effect = lower value 0.957 | locus YEL003W, strain gim4, stronger effect = lower value 0.932 | locus YEL037C, strain rad23, stronger effect = lower value 0.971 | locus YEL061C, strain CIN8 (second series), stronger effect = lower value 0.958 | locus YEL061C, strain CIN8, stronger effect = lower value 0.93 | locus YER015W, strain faa2, stronger effect = lower value 0.961 | locus YER016W, strain bim1, stronger effect = lower value 0.969 | locus YER110C, stronger effect = lower value 0.933 | locus YER111C, strain swi4, stronger effect = lower value 0.978 | locus YER167W, strain BCK2, stronger effect = lower value 0.939 | locus YFR010W, strain ubp6, stronger effect = lower value 0.927 | locus YGL078C, strain dbp3, stronger effect = lower value 0.962 | locus YGL167C, strain pmr1, stronger effect = lower value 0.942 | locus YGL173C, strain kem1, stronger effect = lower value 0.929 | locus YGL227W, strain vid30, stronger effect = lower value 0.958 | locus YGL240W, strain doc1, stronger effect = lower value 0.94 | locus YGL248W, strain PDE1, stronger effect = lower value 0.892 | locus YGL253W, strain hxk2, stronger effect = lower value 0.946 | locus YGR135W, strain pre9, stronger effect = lower value 0.999 | locus YGR252W, strain gcn5, stronger effect = lower value 0.99 | locus YHR013C, strain ard1, stronger effect = lower value 1.01 | locus YHR027C, strain rpn1, stronger effect = lower value 0.979 | locus YHR079C, strain IRE1, stronger effect = lower value 0.964 | locus YHR094C, strain hxt1, stronger effect = lower value 0.939 | locus YHR142W, strain chs7, stronger effect = lower value 0.888 | locus YIL073C, strain SPO22, stronger effect = lower value 0.871 | locus YJL092W, strain hpr5, stronger effect = lower value 0.934 | locus YJL095W, strain BCK1 (second series), stronger effect = lower value 0.976 | locus YJL115W, strain asf1, stronger effect = lower value 0.952 | locus YJL134W, strain LCB3, stronger effect = lower value 0.944 | locus YJL154C, strain vps35, stronger effect = lower value 0.961 | locus YJL164C, strain tpk1, stronger effect = lower value 0.973 | locus YJL168C, strain set2, stronger effect = lower value 0.941 | locus YJL187C, strain SWE1 (second series), stronger effect = lower value 0.904 | locus YJR043C, strain POL32, stronger effect = lower value 0.93
0.825 (active) and 0.957 (inactive): locus YHR030C, strain SLT2, stronger effect = lower value

Reference: PubChem BioAssay AID1159580 (chemical genetic matrix, 2015)
